TDP1 inh = qHTS Assay for Inhibitors of Tyrosyl-DNA Phosphodiesterase (TDP1) | recombinant TDP1, AlphaScreen DNA substrate cleavage | Potency, µM (highest dose often 130 µM), for the others: at the top dose activity change, negative = inhibition, usual class: inhibitors | 0.28% of 350,000 active; further: nearly all actives have a fitted effect of over 40% in size
Target sequence (Q9NUW8 whole entry, looked up): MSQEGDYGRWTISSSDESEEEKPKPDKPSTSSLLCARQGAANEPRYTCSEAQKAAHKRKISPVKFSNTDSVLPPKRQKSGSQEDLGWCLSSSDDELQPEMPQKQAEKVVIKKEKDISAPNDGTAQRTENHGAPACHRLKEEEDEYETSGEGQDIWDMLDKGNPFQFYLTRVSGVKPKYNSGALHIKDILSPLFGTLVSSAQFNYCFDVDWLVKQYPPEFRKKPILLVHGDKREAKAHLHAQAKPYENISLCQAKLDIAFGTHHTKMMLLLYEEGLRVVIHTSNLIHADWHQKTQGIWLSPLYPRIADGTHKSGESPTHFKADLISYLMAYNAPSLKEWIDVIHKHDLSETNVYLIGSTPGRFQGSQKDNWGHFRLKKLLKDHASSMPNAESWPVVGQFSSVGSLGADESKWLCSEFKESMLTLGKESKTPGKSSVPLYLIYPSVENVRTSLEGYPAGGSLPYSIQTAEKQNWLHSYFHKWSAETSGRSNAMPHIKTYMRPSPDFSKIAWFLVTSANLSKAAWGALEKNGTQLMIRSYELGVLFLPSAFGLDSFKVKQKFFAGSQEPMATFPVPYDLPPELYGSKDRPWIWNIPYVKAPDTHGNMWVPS
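Steps: enzyme plus compound, 15 min RT; add biotin/phosphotyrosine-FITC oligonucleotide (15 nM final), react 5 min; add donor/acceptor beads (10 ug/ml final), 10 min; read AlphaScreen. Tdp1 at 1 nM final.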
PLK1 PBD inh = qHTS for Inhibitors of PLK1-PDB (polo-like kinase 1 - polo-box domain): Primary Screen; Serine/threonine-protein kinase PLK1 (Homo sapiens), P53350; Plk1 PBD binding of FITC phosphopeptide, fluorescence polarization; Potency, µM, for the others: max response, negative = inhibition, most hits filed as inhibitors; 2.8% of 360,000 active; further: series mostly up to about 57 µM; nearly all actives have a fitted effect of over 65% in size
DT40 TDP1 no CPT = qHTS for Inhibitors of human tyrosyl-DNA phosphodiesterase 1 (TDP1): qHTS in cells in absence of CPT. DT40 Tdp1-/- hTDP1 cells, no CPT, ATP luminescence, 48 h. Potency, µM (highest dose often 46.2 µM), for inactives: at the top dose activity change, negative = growth inhibition, usual class: inhibitors. 15% of 420,000 active. AID 686978, 2013; further: nearly all actives have a fitted effect of over 55% in size
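Chicken DT40 Tdp1-/- cells stably complemented with human TDP1 were seeded at 400 cells/well with DMSO in place of 20 nM camptothecin. After compound pinning, cells grew at least 48 hr at 37 °C; viability read by CellTiter-Glo luminescence.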
KAT2A inh = qHTS Assay for Inhibitors of GCN5L2; Histone acetyltransferase KAT2A (Homo sapiens), Q92830; GCN5L2 HAT assay, ThioGlo1 CoA-SH fluorescence; Potency, µM (series often up to 58.9 µM), without a hit: at the top dose activity change, negative = inhibition, actives largely listed as inhibitors; 0.21% of 390,000 active
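Fluorescence readout, Ex340nm/Em540nm: ThioGlo1 (50uM final) reacts with free CoA thiol released as 20nM GCN5L2 acetylates H3(1-25) peptide (75uM) using acetyl-CoA (70uM). Compound and enzyme sat 15 min beforehand; 20 min room-temperature reaction.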
TDP1 cell CPT = qHTS for Inhibitors of human tyrosyl-DNA phosphodiesterase 1 (TDP1): qHTS in cells in presence of CPT | chicken DT40 Tdp1-/-;hTDP1 cells + 20 nM CPT, ATP luminescence, 48 h | Potency, µM (series often up to 46.2 µM), without a hit: at the top dose activity change, negative = growth inhibition, most hits filed as inhibitors | 12% of 420,000 active | AID 686979, 2013; further: nearly all actives have a fitted effect of over 55% in size
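Cell growth measured by CellTiter-Glo luminescence after a minimum 48 h, 37 C compound exposure with 20 nM CPT in Tdp1-knockout DT40 cells stably expressing hTDP1, seeded 400/well; qHTS titration format.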
VDR inhibitor = Inhibitors of the vitamin D receptor (VDR): qHTS; Vitamin D3 receptor (Homo sapiens), P11473; 0.93% of 400,000 active; Potency, µM, for the others: max response, negative = inhibition, usual class: inhibitors; AID 504847, 2011; VDR-SRC2-3 peptide fluorescence polarization, 2 h
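Fluorescence polarization assay of small-molecule disruption of VDR binding to coregulator peptide SRC2-3. Compounds and controls pin-transferred, then read after 2 h incubation at ambient room temperature.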
Numbers without * were called inactive; ? = inconclusive; nt = no result given; [ ] = dose if it differs, or a comment. A selection: hits, their analogues and other compounds. The true share with any hit is near 18%. The call rests on the fitted dose curve; in most records, active means well fitted curve in the direction sought with a large enough effect; inconclusive means small, poorly fitted or top-dose-only effect, or another doubt; inactive means no such curve, though single readings can be large; an effect the other way counts as inactive or inconclusive. On the % scale 0 is the no-effect control and ±100 the full control effect; potency means the concentration at half of the fitted maximal effect.

SMILES	TDP1 inh	PLK1 PBD inh	DT40 TDP1 no CPT	KAT2A inh	TDP1 cell CPT	VDR inhibitor
CCN(C(=O)COC(=O)C1CCC(C(C)(C)C)CC1)c1c(N)n(Cc2ccccc2)c(=O)[nH]c1=O (stereo not given)	nt	-8.0%	16.4µM*	nt	20.6µM*	-7.3%
COC(=O)NC(CC(C)=O)c1cccc(C(F)(F)F)c1 (stereo not given)	-2.6%[21 µM]	nt	nt	nt	nt	nt
COc1ccc(C(=O)Nc2ccc(OCc3cc(=O)n4ccccc4n3)cc2)cc1	0.0%	nt	-24.8%	1.8%	1.9%	7.0%
CC(=O)c1ccc(NC(=O)c2cc(Cl)sc2Cl)cc1	0.0%	1.1%	?	-0.2%	?	-2.1%
[O-][n+]1ccccc1/C=C/c1ccccc1	nt	-5.2%	-1.6%	nt	4.7%	10.7%
O=C(Nc1ccc(-c2cn3c(n2)SCC3)cc1)c1ccc2ccccc2n1	2.5%	-2.2%	?	?	16.4µM*	-15.0%
O=C(Nc1ccc(S(=O)(=O)Nc2ccc(Cl)cc2)cc1)C1CCCO1 (stereo not given)	0.0%	1.3%	12.6µM*	-8.2%	15.8µM*	10.1%
Cn1nc(-c2ccccc2F)c2cc(C(=O)N3CCN(C(=O)c4ccco4)CC3)sc21	nt	-6.1%	?	nt	29.1µM*	-11.7%
COC(=O)C(C)Sc1ccc2nnc(-c3ccc(F)cc3)n2n1 (stereo not given)	4.0%	-8.0%	-16.8%	-18.0%	?	-2.0%
Cc1[nH]n(C(N)=S)c(=O)c1N=Nc1cccc(C(F)(F)F)c1	nt	?	?	14.2%	?	-7.4%
CCc1cccc(C)c1NS(=O)(=O)c1ccc2c(c1)CC(C)N2C(=O)C1CC1 (stereo not given)	2.6%	nt	?	-9.5%	?	5.5%
CCc1noc(C)c1C(=O)Oc1ccc(N(C)S(=O)(=O)c2ccccc2)cc1	nt	-4.9%	16.4µM*	-17.4%	23.1µM*	-11.6%
COc1ccc(-c2ccnc(SCC(=O)Nc3ccccn3)n2)cc1	-3.9%[56.1 µM]	-7.6%	18.4µM*	-2.9%	?	2.5%
Nc1c(N(Cc2ccccc2)C(=O)COc2cccc(Cl)c2)c(=O)[nH]c(=O)n1Cc1ccccc1	0.6%	-4.9%	?	-3.1%	20.6µM*	?
Cc1ccccc1-c1nc(-c2ccccn2)no1	2.5%	-4.5%	?	-9.3%	?	11.8%
OCCCNc1ncnc2scc(-c3ccc(Cl)cc3)c12	nt	-3.5%	20.6µM*	-7.4%	?	-4.2%
Cc1nnsc1C(=O)Nc1ccc(S(=O)(=O)N2CCCCC2)cc1	0.2%	-4.5%	?	-3.9%	20.6µM*	-2.5%
C=CCn1c(COc2cc(C)ccc2C(C)C)nnc1SCC(=O)c1c(N)n(C)c(=O)n(C)c1=O	?	-3.5%	23.1µM*	-8.9%	?	-8.0%
COc1ccc(CNC(=O)C(c2ccc(C)o2)N(Cc2cccs2)C(=O)Cc2cccs2)cc1 (stereo not given)	-5.5%	-10.4%	?	-8.4%	29.1µM*	-6.8%
CC(=O)OCCn1c2nc(=O)[nH]c(=O)c-2nc2cc(C)c(C)cc21	3.55µM*	0.844µM*	?	?	?	-18.0%
Cc1ccccc1CNC(=O)c1ccc2c(c1)c(C)c(C)n2C	10.5%	nt	?	-9.1%	?	6.4%
Cc1ccc(C2c3c(oc4ccccc4c3=O)C(=O)N2c2nnc(C)s2)cc1 (stereo not given)	11.6%	nt	20.6µM*	2.2%	13µM*	9.5%
CCOC(=O)N1CCN(S(=O)(=O)c2c(C)nc3scc(C)n3c2=O)CC1	1.4%	3.1%	?	-17.2%	-6.5%	-16.5%
Cc1ccc2[nH]c(O)c(N=Nc3nc4ccccc4s3)c2c1	3.1%	-16.2%	7.31µM*	-16.0%	10.3µM*	-4.6%
CCN(Cc1nc2ccccc2c(=O)[nH]1)C(=O)c1cc2c(s1)CCCCC2	0.4%	-3.6%	?	0.3%	14.6µM*	-0.9%
SMILES	TDP1 inh	PLK1 PBD inh	DT40 TDP1 no CPT	KAT2A inh	TDP1 cell CPT	VDR inhibitor
COc1cccc(-c2nc(NCc3ccco3)c3ccccc3n2)c1O	6.1%	3.5%	-17.6%	-10.7%	-18.6%	-6.0%
CCOC(=O)c1cnc2ccc(OC)cc2c1Nc1ccc(OCc2ccccc2Cl)cc1	-2.2%[12.3 µM]	nt	7.31µM*	-7.8%	11.6µM*	9.5%
O=C(c1cccc(S(=O)(=O)N2CCCCC2)c1)N(CCc1ccccc1)Cc1ccccc1	-10.0%[0.505 µM]	-2.2%	?	-22.9%	18.4µM*	-16.5%
CCn1c(C(=O)Nc2cc(C)cc(C)c2)cc2sc(Cl)cc21	-2.0%	nt	?	-4.0%	?	0.6%
COc1ccccc1/C=C/C=N/NC(=O)CCn1cnc2ccccc21	6.8%	-4.7%	10.3µM*	-8.0%	16.4µM*	-9.4%
COc1ccc2sc(SCCCS(=O)(=O)O)[n+](CCCS(=O)(=O)[O-])c2c1	-3.0%	-18.9%	?	57.0%	?	?
Cc1sc2nc(C3CC3)nc(N3CCN(C(=O)c4ccc(F)cc4)CC3)c2c1C	nt	-9.3%	23.1µM*	-11.1%	?	-7.1%
CCC1=C2CC[C@H]3C(=O)N(CC(=O)OC)C(=O)[C@H]3[C@H]2[C@@]2(Cc3ccccc3)C(=NCCOC)OC(=O)N2C1=O	6.9%	nt	nt	nt	nt	nt
Cc1cccc(CNc2ccnc(-c3ccc(N(C)C)cc3)n2)c1	23.9%[56.1 µM]	nt	11.6µM*	-15.1%	-106.8%	?
Cc1cc(O)c(NC(=O)c2cc([N+](=O)[O-])ccc2Cl)cc1C	6.0%	-6.1%	-27.1%	?	?	1.0%
Cc1ccc(CN2CCC(C(=O)Nc3ccc(Oc4cccnc4)cc3)CC2)cc1	5.1%	0.7%	16.4µM*	-17.8%	18.4µM*	1.8%
CN1CCc2c(sc(NC(=O)CSc3ccc(F)cc3)c2-c2nc3ccccc3s2)C1	-2.6%	nt	16.4µM*	7.5%	?	0.4%
COc1ccc(CNC(=O)Nc2cn(CC(C)C)c(=O)c3ccccc23)c(OC)c1	0.0%	nt	?	-0.8%	-27.2%	7.0%
COc1ccc(/C=C/C(=O)Nc2nc(-c3cccs3)ns2)cc1	-2.6%	nt	18.4µM*	-5.9%	?	9.7%
COc1cccc(CNC(=O)CN2C(=O)CSc3ccc(S(=O)(=O)N4CCCC4)cc32)c1	4.6%	3.0%	?	2.9%	-0.1%	-7.1%
Cc1ccc(CNS(=O)(=O)c2cc3[nH]c(=O)c(=O)[nH]c3cc2C)cc1	0.0%	nt	-5.3%	-10.0%	5.9%	19.3%
